These results are taken from ChEMBL document CHEMBL3988442, “University of Dundee, Small-Polar-MMV Screening Library” (2021).

“And” between values parts separate entries of the source, which are not always exact repeats. Equal entries are not always repeated. Screen size: about 38,000 compounds; about 1,200 (3.2%) showed an effect of 50% or more. The median lay at about -58%. The sample holds strong results, similar compounds and a random draw of the others, so the mix is not that of the screen.

This assay deals with Plasmodium falciparum. In words: Calibr Malaria Delayed Death Assay SOP. The assay is classed as functional, organism-based. To be noted: concentration 4.99e-06 (unit not given; other assays of the set use mol/L). Further details: scale not given: in the data most compounds retested in dose-response had high values.

As to `Cc1ccc(N2CCC3(CCN(Cc4ccccn4)CC3)CC2)nn1`, the “Percent Effect” value is given as -24.83%.

In the case of `CC(C)Nc1nc(N2CCCC2)nc2c1CN(S(C)(=O)=O)CC2`, the “Percent Effect” value is 50.55%. Still for that read-out and setting: the figure for `Cc1cc(CNC(=O)c2ccno2)c(C)o1` is -93.35%; for `Cc1c(C)n(CC(O)CN2CCOCC2)c2c(Cl)cccc12.Cl` (stereo not given) it is -18.53%; for `CC(NCC1(N(C)C)CCOCC1)c1ccc(Cl)cc1` (stereo not given) it is 72.75%. On the same count and under the same terms, the figure for `CC(C)N(CCCNC(=O)C1CCOCC1)S(C)(=O)=O` is -53.5%; for `Cc1ccc(S(=O)(=O)NCCc2ccoc2)s1` it is -129%; for `O=c1c(CN2CCCCCC2)coc(O)c1CN1CCCCCC1` it is 53.69%.

On to `CN(C)[C@@H]1CCN(c2ncc(F)cn2)[C@H]1Cc1ccncc1.O=C(O)C(F)(F)F.O=C(O)C(F)(F)F`, for which the “Percent Effect” value turned out to be 27.12%.

Turning to `Cc1nc(CN(C)C2CCN(Cc3nc4c(F)cccc4[nH]3)C2)no1` (stereo not given), the “Percent Effect” value is -2.567%.

Consider `Cc1noc(C)c1C(C)NC(=O)N1CCN(c2cccs2)CC1` (stereo not given), for which the “Percent Effect” value is reported as -38.18%. On to `O=C(c1cc(Br)ccc1Cl)N1CCN(Cc2ccco2)CC1`, for which the “Percent Effect” value is recorded as -2.5%. Still for that read-out and setting: the figure for `CC(=O)Nc1cccc(CN2CCCC2C(=O)Nc2nccs2)c1` (stereo not given) is -76.05%; for `O=C(CCN1CCCCCC1c1ccco1)N1CCOCC1` (stereo not given) it is -45.72%.

Turning to `Cc1cc(C2CCCN2C(=O)NCc2c(C)cc(C)[nH]c2=O)on1` (stereo not given), the “Percent Effect” value was -57.59%. Turning to `CN1C(=O)C(c2cccnc2)CC12CCN(Cc1nccs1)CC2` (stereo not given), the “Percent Effect” value is listed as -72.15%. On the same count and under the same terms, for `COCC1CC2(CCN(Cc3ccoc3)CC2)CN1Cc1ccccn1` (stereo not given) the value was 55.13%; for `CCS(=O)(=O)N1CC[C@@H]2[C@H](CC1)N(Cc1cccnc1)CCS2(=O)=O.O=C(O)C(F)(F)F.O=C(O)C(F)(F)F`, -78.89%. Same read-out and setting: for `CN(CC(N)=O)Cc1cc(Cl)cc2cccnc12` the value was -110.1%.

`Cc1cc(C)cc(N2CCN(C(=O)C3CN(C)C(=O)N3)CC2=O)c1` (stereo not given): the “Percent Effect” value was -59%. The same measure, in the same setting: the figure for `Brc1ccc(C2(NCc3noc(C4CC4)n3)CCC2)cc1` is 8.334%; for `Fc1cccnc1Oc1cc(F)c(CN2CCCC2)c(F)c1` it is 13.36%. For the molecule `COc1cccc(CCn2ccnc2-c2cn(C3CCNCC3)nn2)c1`, for the setting “4.99 µM”, the “Percent Effect” value was -32.98% and -26.9%. On to `COC[C@H](C)Nc1cc(C)c2ccc(SC)cc2n1`, for which the “Percent Effect” value came out at 74.39%. Take `Cc1c(C(=O)N2CCCC(O)(CN(C)C)CC2)c2cc(O)ccc2n1C` (stereo not given): the “Percent Effect” value was -101.4%.

On to `O=S(=O)(Nc1cnn(C2CCOCC2)c1)c1ccc(Br)cc1`, for which the “Percent Effect” value is on record as -25.25%. In the case of `Cc1ccc(CNC(c2cccc(F)c2)c2nccn2C)o1.Cl` (stereo not given), the “Percent Effect” value is listed as 35.29%. For `CCOCC(=O)N1CCC(C2CCN(Cc3ccc(Cl)cc3)C2)CC1` (stereo not given), the “Percent Effect” value was -3.864%. The same measure, in the same setting: for `CCS(=O)(=O)N1CCC2(CN(Cc3ccc(C)o3)C2)C1` the value was -57.27%; for `CN(Cc1ccncc1)C1COC2(CCN(Cc3ccccn3)CC2)C1.O=C(O)C(F)(F)F.O=C(O)C(F)(F)F.O=C(O)C(F)(F)F.O=C(O)C(F)(F)F` (stereo not given), -49.62%; for `COc1ccc(-c2cc(C(=O)Nc3nc[nH]n3)[nH]n2)cc1`, -113.2%. Turning to `Cc1ccc(CN2CC[C@H]3CO[C@H](CN(C)Cc4ccco4)[C@H]3C2)s1.O=C(O)C(F)(F)F.O=C(O)C(F)(F)F`, the “Percent Effect” value turned out to be 57.63%.

Consider `c1ccc(OCCNCc2cccs2)nc1`, for which the “Percent Effect” value amounted to -81.56%.

With `CCCN1CCN(CC(O)c2ccc(OC(F)(F)F)cc2)CC1` (stereo not given), the “Percent Effect” value is 42.81%.

Take `O=C(CCc1ccco1)NS(=O)(=O)N1CCOc2ccccc21`: the “Percent Effect” value is given as -129.3%. Still for that read-out and setting: the figure for `CNS(=O)(=O)c1cccc(C(C)NCc2ccc(C)o2)c1` (stereo not given) is 21.13%; for `O=C1CC(NS(=O)(=O)c2ccc3ccccc3c2)CN1` (stereo not given) it is -65.16%.

On to `Cc1nc2c(c(NCc3nc4ccccc4s3)n1)CCNCC2`, for which the “Percent Effect” value amounted to 71.13%. Still for that read-out and setting: the figure for `CCNc1ncc(CN(Cc2ccccc2)CC(C)CO)cn1` (stereo not given) is -11.14%; for `c1cnn(CC2CN(Cc3nc(-c4ccoc4)no3)CCO2)c1` (stereo not given) it is -25.36%. Still for that read-out and setting: for `Cc1cc(C(=O)Nc2cccn(Cc3ccc(F)cc3)c2=O)on1` the value was -10.66%; for `Cn1cccc1C(=O)NC(C)(C(N)=O)c1cccc(Cl)c1` (stereo not given), -31.46%; for `COCc1cc(N2CCOC(c3ccc(Cl)cc3)C2)ncn1` (stereo not given), 9.167%. On the same count and under the same terms, the figure for `CCOCC1CN(C(=O)c2cccc(C)n2)Cc2cnn(C)c21` (stereo not given) is -41.72%. On to `O=C(N1CCSCC1)C1(O)Cc2ccccc2C1`, for which the “Percent Effect” value was -49.25%. On the same count and under the same terms, the figure for `CCNC(=O)[C@@H]1C[C@H](N)CN1c1cc(C(F)(F)F)nc(N(C)C)n1` is 19.6%; for `COc1ccccc1-c1ncc(CN2CCCC[C@H](N(C)C)C2)s1` it is 69.91%; for `CCn1nc(C)c2nc(C(C)C)nc(N3CCC(O)CC3)c21` it is -68.6%. On to `O=C1NCC2(CCCN(C(=O)c3c[nH]nc3C3CCCCC3)C2)O1` (stereo not given), for which the “Percent Effect” value is listed as -117.3%.

For `Cc1cccc(NC(=O)c2ccc(OCc3nnnn3C)cc2)n1`, the “Percent Effect” value is recorded as -114.2%. With `CCCNC(=O)CNc1ccccc1OCCC(=O)OC`, the “Percent Effect” value was -87.74%.

Take `Cc1cc(C)cc(NC(=O)CC2CN(Cc3ccccc3)CCO2)c1` (stereo not given): the “Percent Effect” value is given as -128.2%. Turning to `CCc1c(C)sc2ncnc(N3CC[C@@H](N4CCC(O)CC4)[C@H](O)C3)c12`, the “Percent Effect” value was found to be 74.53%. As to `COCCC(=O)N1CCC2(CN(Cc3cccc(Cl)c3)C2)C1`, the “Percent Effect” value is -141.8%.

`COc1ccc(CN2C[C@@H]3COC[C@@H](CC(=O)N4CCCC4)[C@@H]3C2)cc1.O=C(O)C(F)(F)F`: the “Percent Effect” value is listed as -28.59%.
